Measurements as given in PubChem BioAssay AID1117361 (Southern Research Institute, 2015).
Screen size: about 3,600 compounds; about 900 (25%) were called active. How the calls were made is not given here. The list is a sample of the results. Entries with a potency or affinity are not part of this list.

molecular target: Protein Tat (Human immunodeficiency virus type 1 group M subtype B (isolate HXB2)) (UniProt P04608); test: inhibitors of Tat binding to TAR RNA, dose response, counter-screen for Vif-APOBEC3G degradation inhibitor project, biochemical, fluorescence polarization, FAM-labeled TAR RNA (AID 1117361); conditions: outcome: dose series up to 100 µM unless noted; series mostly up to 100 µM

Row | SMILES | outcome
1 | COc1ccc(C2CC(=O)Nc3cc(C)c(C)cc32)c(OC)c1OC (centres undefined) | inactive
2 | CC(C(=O)N1CCOCC1)(c1ccccc1)c1ccccc1 | inactive
3 | CC(=O)c1ccc(Nc2nc(=O)c3cccnc3s2)cc1 | inactive
4 | CN(C)c1ccc(C=c2c3cc([N+](=O)[O-])ccc3n3c2cc(-c2ccccc2)[n+]3C)cc1 | inactive
5 | NNC(=S)Nc1ccc(Cl)cc1 | inactive
6 | CC(=O)c1ccc(N2CCN(C(=O)c3ccc4c(c3)OCO4)CC2)cc1 | inactive
7 | O=C(NCCS(=O)CCNC(=O)C(F)(F)F)C(F)(F)F | inactive
8 | Cc1onc(-c2ccccc2)c1C(=O)NCC1COc2ccccc2O1 (centres undefined) | inactive
9 | CC(=O)Cc1nsc(Nc2ccc3c(c2)OCCO3)n1 | inactive
10 | O=C(NN(C(=O)c1ccccc1)c1ccccc1)c1ccccc1 | inactive
11 | CC(NC(=O)C1C(=O)N(CCO)C2(C)CC1c1ccccc1O2)c1ccccc1 (centres undefined) | inactive
12 | CN1OC[C@@H]2CN(C(=O)C(C)(C)C)[C@H](c3cccc(Oc4ccccc4)c3)C[C@@H]21 | inactive
13 | O=C(c1cc(COc2cccc3cccnc23)on1)N1CCC[C@H]1CO | inactive
14 | C=CCc1cc(Cl)ccc1OC(=O)Nc1cccc(Cl)c1 | inactive
15 | COc1ccc2[nH]c3c(N4CCC(O)(c5cccc(C(F)(F)F)c5)CC4)ncnc3c2c1 | inactive
16 | Clc1ccc(CSc2snnc2-c2ccccc2)c(Cl)c1 | inactive
17 | Cc1ccc(CSc2nnc(-c3ccco3)o2)cc1 | inactive
18 | CCCCN(CCCC)CCCN1CC(=O)N2[C@@H](Cc3c([nH]c4ccccc34)C2(C)C)C1=O | inactive
19 | CC(C)Cn1c(=O)[nH]c2ccccc21 | inactive
20 | COc1ccc(CCN=C(N)NS(=O)(=O)c2ccc(C)cc2)cc1 | inactive
21 | O=C(NCc1ccco1)c1sc2cccc(F)c2c1Cl | inactive
22 | CCN(CC)C(=O)Cn1cnc2sc(C(=O)Nc3cc(OC)c(OC)c(OC)c3)c(C)c2c1=O | inactive

Row | SMILES | outcome
23 | Cc1cc(NC(=O)CSc2nnc(-c3ccncc3)n2N)ccc1Br | inactive
24 | CCc1ccc(NC(=O)CCNS(=O)(=O)c2cccc3nonc23)cc1 | inactive
25 | CCN(CC)c1ccc(NC(=O)c2ccc(Br)o2)cc1 | inactive
26 | COc1ccc(NC(=O)c2ccc(S(=O)(=O)N3CCOCC3)o2)cc1 | inactive
27 | O=C(O)Cn1c(=O)c2c(c3ccccc31)CCC2 | inactive
28 | CS(=O)(=O)N1CCN(c2ccccc2NC(=O)CSc2ccc(Cl)cc2)CC1 | inactive
29 | Cn1cccc1Cc1nnc(SCC(N)=O)n1CCc1ccccc1 | inactive
30 | CC[C@H](C)[C@H](NC(N)=O)C(=O)NCCc1ccc(OC)cc1 | inactive
31 | Cc1c(C)n(CC(O)CN2CCCCCC2)c2ccccc12 (centres undefined) | inactive
32 | CC1CCc2c(sc3ncn4c(SCC(=O)NCc5ccco5)nnc4c23)C1 (centres undefined) | inactive
33 | Cc1ccc(-n2c(SCC(=O)NCc3ccco3)nc3c([nH]c4ccccc43)c2=O)cc1 | inactive
34 | CCn1c(Cc2c(C)[nH]c3ccccc23)n[nH]c1=S | inactive
35 | COc1ccc(-c2noc(Cc3cccs3)n2)cc1 | inactive
36 | O=C(/C=C/c1ccc(O)c(O)c1)c1ccc(S(=O)(=O)N2CCCCCC2)cc1 | inactive
37 | CCCNS(=O)(=O)c1ccc(NC(=O)c2ccccn2)cc1 | inactive
38 | CC(C)(C)c1ccc(C(=O)Oc2ccc3c(c2)OCC3=O)cc1 | inactive
39 | O=C1/C(=C\c2ccco2)CCC/C1=C\c1ccco1 | inactive
40 | C=CCNC(=S)NNC(=O)c1ccccc1 | inactive
41 | COc1ccc(N/N=C(\C#N)C(=N)SCc2ccccc2)cc1 | inactive
42 | CC1(C)Cc2cccc(OCC(O)CN3CCN(c4ccccn4)CC3)c2O1 (centres undefined) | inactive
43 | O=C1CNC(=O)/C1=C/c1ccc(Br)cc1 | inactive
44 | CC1CC(C)CN(C(=O)COC(=O)CNS(=O)(=O)/C=C/c2ccccc2)C1 (centres undefined) | inactive

Row | SMILES | outcome
45 | CCS(=O)(=O)N1CCN(C(=O)c2cccc3ccccc23)CC1 | inactive
46 | CN(C)CCCNC(NC(=O)c1cccs1)C(Cl)(Cl)Cl (centres undefined) | inactive
47 | Cc1nc2c3ccccc3n(CC(=O)c3ccc(F)cc3)c(=O)n2n1 | inactive
48 | O=C(NC(=S)N1CCN(c2c(Cl)cccc2[N+](=O)[O-])CC1)c1cccs1 | inactive
49 | COc1cc2c(cc1NC(=O)CC1SC(N3CCCC3)=NC1=O)oc1ccccc12 (centres undefined) | inactive
50 | COc1ccc(N2CCN(C(=O)c3ccc(C)c(Cl)c3)CC2)cc1 | inactive
51 | O=S(=O)(c1ccc2nc(-c3ccco3)c(-c3ccco3)nc2c1)N1CCOCC1 | inactive
52 | COc1ccc2nc(N3CCN(C(=O)c4ccc5ncsc5c4)CC3)sc2c1 | inactive
53 | COc1ccc(C(=O)Nc2cccc(C(=O)N3CCN(C)CC3)c2)cc1 | inactive
54 | O=S(=O)(c1ccc(F)cc1)N(CCO)CC(O)Cn1c2ccccc2c2ccccc21 (centres undefined) | inactive
55 | Cc1c(C(=O)N2CCN(c3ccc(F)cc3)CC2)sc2nc(-c3ccccc3)cn12 | inactive
56 | CCS(=O)(=O)n1nc(-c2ccc(Cl)cc2)nc1SC | inactive
57 | Cn1c(C(=O)NCCN2CCOCC2)cc2c(=O)n(C)c3ccccc3c21 | inactive
58 | COc1ccc(CNC(=O)Cn2nc(C(F)(F)F)c3c2CCC3)cc1 | inactive
59 | Cc1sc(NC(=O)c2ccccc2)c(C(=O)NCCN(C)C)c1C | inactive
60 | NC(=O)C1CCN(C2=C(Cl)C(=O)c3ccccc3C2=O)CC1 | inactive
61 | CC1COCC(C)N1C1=C(Cl)C(=O)c2ccccc2C1=O (centres undefined) | inactive
62 | CCc1cc2c(=O)n(-c3ccc(C)cc3)cnc2s1 | inactive
63 | COc1ccc(CCNS(=O)(=O)c2ccc3c(c2)CCN3C(=O)CCC(=O)O)cc1OC | inactive
64 | COc1ccc(C2C(C(=O)NCCN(C)C)c3ccccc3C(=O)N2C)cc1OC (centres undefined) | inactive
65 | CCCCN(CCCC)S(=O)(=O)c1ccc(NC(=O)c2cccs2)cc1 | inactive
66 | [O-][n+]1onc2c1CCc1c-2nc(-c2ccccc2)n1OCc1ccccc1 | inactive

Row | SMILES | outcome
67 | CCN(CCCNC(=O)C1CCCN(S(=O)(=O)CC)C1)c1cccc(C)c1 (centres undefined) | inactive
68 | O=C(c1ccc2c(c1)OCCO2)C1CCN(C(=O)c2ccc(F)cc2)CC1 | inactive
69 | CCc1ccccc1NC(=S)N(Cc1ccc(OC)cc1)CC1CCC(C(=O)O)CC1 (centres undefined) | inactive
70 | CCn1cc(C(=O)NCc2ccc3c(c2)OCO3)c2cc(OC)c(OC)cc2c1=O | inactive
71 | CCOC(=O)C1=C(CN2CCN(c3ccc(F)cc3)CC2)NC(=O)NC1c1cccs1 (centres undefined) | inactive
72 | Cc1ccc(C(=O)C2C(c3cccs3)NC(=O)NC2(O)C(F)(F)F)cc1 (centres undefined) | inactive
73 | Cn1cccc1C(=O)NC(=O)COC(=O)CC12CC3CC(CC(Br)(C3)C1)C2 | inactive
74 | CC1=C(C(=O)OCC(Cl)(Cl)Cl)N2C(=O)C(NC(=O)Cc3ccccc3)C2SC1 (centres undefined) | inactive
75 | O=C(Cc1ccccc1)Nc1scc(-c2ccccc2)c1C(=O)N1CCOCC1 | inactive
76 | CC(=O)[C@@]1(O)CC[C@H]2[C@@H]3CCC4=CC(=O)CC[C@]4(C)[C@H]3CC[C@@]21C | inactive
77 | Cc1sc(-c2ccncc2)nc1OC(=O)c1ccccc1 | inactive
78 | COc1ccc(S(=O)(=O)NC2CC(C)(C)NC(C)(C)C2)c(C)c1C | inactive
79 | Cc1sc2nc(C)n(/N=C/c3ccccc3O)c(=O)c2c1C | inactive
80 | C=CCNC(=O)c1cc(=O)c2ccccc2o1 | inactive
81 | Cc1nn(-c2ccc(Cl)cc2)c2[nH]c(=O)c(CNCc3ccc4c(c3)OCO4)cc12 | inactive
82 | O=c1oc(/C=C/c2ccccc2)nc2sc3c(c12)CCC3 | inactive
83 | O=[N+]([O-])c1cc(C(F)(F)F)ccc1N1CCN(S(=O)(=O)c2ccc3ccccc3c2)CC1 | inactive
84 | COC(=O)C1=C(Nc2ccc(OC)cc2)C=C(C)C(C(=O)OC)C1c1ccc(C)cc1 (centres undefined) | inactive
85 | CC1(C)CC(NS(=O)(=O)c2ccccc2)CC(C)(C)N1 | inactive
86 | CC1(C)C2CCC1(C)C(NC1=NCCC1)C2 (centres undefined) | inactive
87 | CC(=NCc1ccc2c(c1)OCO2)C1=C(O)c2ccccc2C1=O | inactive
88 | CCCN(CCC)C(=O)c1cc(-c2ccc3c(c2)OCO3)nc2ccccc12 | inactive

Row | SMILES | outcome
89 | CC(OC(=O)CC1CCCC1)C(=O)Nc1ccc(Cl)cn1 (centres undefined) | inactive
90 | Nn1c(SCC(=O)NC2CCCc3ccccc32)nnc1-c1cccs1 (centres undefined) | inactive
91 | COc1ccccc1CNS(=O)(=O)c1cccc(S(=O)(=O)N2CCOCC2)c1 | inactive
92 | COC(=O)C1C2CCC(C2)C1C(=O)OCC(=O)c1ccc(C)cc1 (centres undefined) | inactive
93 | CC(C)CC(=O)N(c1ccc(F)cc1)C1C=CS(=O)(=O)C1 (centres undefined) | inactive
94 | O=C(CCl)N1N=C(c2ccco2)CC1c1ccco1 (centres undefined) | inactive
95 | Cc1cc(C)cc(NC(=S)NC(=O)CCN2C(=O)c3ccccc3C2=O)c1 | inactive
96 | CCCCOc1cccc(C(=O)NC(=S)Nc2ccc(Cl)c(C(=O)O)c2)c1 | inactive
97 | CCc1ccc(-c2cc(C(=O)Nc3ccc(S(=O)(=O)NC(C)=O)cc3)c3ccccc3n2)cc1 | inactive
98 | COC(=O)c1ccc(C)c(NS(=O)(=O)c2ccc(NC(C)=O)cc2)c1 | inactive
99 | CC(=O)Nc1ccc(S(=O)(=O)Nc2cccc(-c3nc4ccccc4o3)c2)cc1 | inactive
100 | COc1ccc(N2CCN(c3nc4ccccc4nc3NS(=O)(=O)c3ccccc3)CC2)cc1 | inactive
101 | COc1ccc(NCc2nnc(SCC(=O)N3CCCc4ccccc43)o2)cc1 | inactive
102 | O=c1oc(-c2cccnc2)nc2ccccc12 | inactive
103 | CC(C)(C)c1ccc(NC(=S)NCc2cccnc2)cc1 | inactive
104 | FC(F)Oc1ccccc1NC(=S)Nc1cccnc1 | inactive
105 | COc1ccc(N2C(=O)C3CCCN3C2c2ccc(C)cc2)cc1 (centres undefined) | inactive
106 | CS(=O)(=O)N1CCC(C(=O)NCCc2ccccc2)CC1 | inactive
107 | Cn1c(CNC(=O)C2CCCCC2)cc2cc(Cl)ccc21 | inactive
108 | CC(CN1CCN(C)CC1)OC(=O)c1ccccc1Cl (centres undefined) | inactive
109 | COc1ccc(C)cc1NC(=O)c1[nH]c(C)c(C(C)=O)c1C | inactive
